The full data set covers some 8,800 targets. This sample favours those with a hit. About 0.5% of all pairs of compound and target were hits. Values without a mark were called inactive.
What was measured:
Test in all cases: log2 fold change, soluble protein after heating vs DMSO (PISA); higher = thermal stabilisation; K562 lysate, 10 uM; active = over 0.2 and 3.5 SD of the protein, either way, in both replicates (recomputed)
vemurafenib = compound: CCCS(=O)(=O)Nc1ccc(F)c(C(=O)c2c[nH]c3ncc(-c4ccc(Cl)cc4)cc23)c1F [vemurafenib]
Outline: (§1)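 A 30 min treatment with 10 μM compound was applied to crude K562 extract at 1 mg/mL protein in PBS pH 7.4 with 1 mM MgCl2. Heating for 3 min spanned 48°C-58°C, after which aliquots were pooled, adjusted to 0.5% NP-40 at 4°C and spun at 21,000xg for 90 min. TMTpro 16plex LC-MS/MS of the supernatant, with channel sums equalised, gave values recorded as log-two fold change in thermal stability against solvent controls, from duplicates.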

[1] = compound: CCCS(=O)(=O)Nc1ccc(F)c(C(=O)c2c[nH]c3ncc(Cl)cc23)c1F
Outline: as §1

barasertib = compound: CCN(CCCOc1ccc2c(Nc3cc(CC(=O)Nc4cccc(F)c4)[nH]n3)ncnc2c1)CCOP(=O)(O)O [barasertib]
Outline: as §1

[2] = compound: CC[C@@H]1C(=O)N(C)c2cnc(Nc3ccc(C(=O)NC4CCN(C)CC4)cc3OC)nc2N1C1CCCC1
Outline: as §1

volasertib = compound: CC[C@@H]1C(=O)N(C)c2cnc(Nc3ccc(C(=O)N[C@H]4CC[C@H](N5CCN(CC6CC6)CC5)CC4)cc3OC)nc2N1C(C)C [volasertib]
Outline: as §1

[3] = compound: CCn1c(C(=O)N(C2CC2)C2CC2)cc2c3c(ncn3C)c(Nc3cc(C)n(C)n3)nc21
Outline: as §1

[4] = compound: CCn1cc(-c2ccnc3[nH]c(-c4cccc(CN(C)C)c4)cc23)c(-c2ccc(NC(=O)N(C)C)cc2)n1
Outline: as §1

[5] = compound: CN1CCC(CNc2ccc3ncc(-c4cccc(OC(F)(F)F)c4)n3n2)CC1
Outline: as §1

saracatinib = compound: CN1CCN(CCOc2cc(OC3CCOCC3)c3c(Nc4c(Cl)ccc5c4OCO5)ncnc3c2)CC1 [saracatinib]
Outline: as §1

sotrastaurin = compound: CN1CCN(c2nc(C3=C(c4c[nH]c5ccccc45)C(=O)NC3=O)c3ccccc3n2)CC1 [sotrastaurin]
Outline: as §1

Sequence of UniProt Q96LW4 (Q96LW4 whole entry, looked up): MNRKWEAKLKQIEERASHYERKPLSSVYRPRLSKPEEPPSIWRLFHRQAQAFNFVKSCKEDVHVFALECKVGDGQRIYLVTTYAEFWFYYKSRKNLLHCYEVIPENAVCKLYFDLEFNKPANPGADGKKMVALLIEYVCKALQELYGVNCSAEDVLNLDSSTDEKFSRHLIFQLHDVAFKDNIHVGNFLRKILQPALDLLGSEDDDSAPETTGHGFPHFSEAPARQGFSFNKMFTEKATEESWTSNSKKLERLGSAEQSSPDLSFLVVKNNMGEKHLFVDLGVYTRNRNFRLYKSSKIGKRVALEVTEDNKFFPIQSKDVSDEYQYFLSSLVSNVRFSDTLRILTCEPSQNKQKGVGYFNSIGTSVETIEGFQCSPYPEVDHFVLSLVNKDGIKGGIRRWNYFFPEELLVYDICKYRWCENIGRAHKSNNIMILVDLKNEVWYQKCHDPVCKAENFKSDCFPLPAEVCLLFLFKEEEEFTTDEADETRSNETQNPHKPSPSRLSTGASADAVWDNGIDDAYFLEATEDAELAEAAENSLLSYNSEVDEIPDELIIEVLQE
Sequence of UniProt Q13362 (Q13362 whole entry, looked up): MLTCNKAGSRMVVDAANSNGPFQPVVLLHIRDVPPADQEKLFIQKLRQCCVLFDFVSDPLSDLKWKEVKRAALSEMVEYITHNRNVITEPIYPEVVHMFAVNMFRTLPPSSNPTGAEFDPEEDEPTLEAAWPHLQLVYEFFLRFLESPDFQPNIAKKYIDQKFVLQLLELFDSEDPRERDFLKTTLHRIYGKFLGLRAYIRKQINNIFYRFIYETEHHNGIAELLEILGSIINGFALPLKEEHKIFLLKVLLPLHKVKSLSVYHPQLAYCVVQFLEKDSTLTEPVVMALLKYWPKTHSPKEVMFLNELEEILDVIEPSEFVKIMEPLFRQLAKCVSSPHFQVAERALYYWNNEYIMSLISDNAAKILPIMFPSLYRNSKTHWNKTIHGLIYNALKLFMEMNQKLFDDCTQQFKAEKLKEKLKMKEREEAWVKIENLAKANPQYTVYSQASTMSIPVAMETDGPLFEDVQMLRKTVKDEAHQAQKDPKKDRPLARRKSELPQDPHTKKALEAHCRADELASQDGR
Sequence of UniProt P41247 (P41247 whole entry, looked up): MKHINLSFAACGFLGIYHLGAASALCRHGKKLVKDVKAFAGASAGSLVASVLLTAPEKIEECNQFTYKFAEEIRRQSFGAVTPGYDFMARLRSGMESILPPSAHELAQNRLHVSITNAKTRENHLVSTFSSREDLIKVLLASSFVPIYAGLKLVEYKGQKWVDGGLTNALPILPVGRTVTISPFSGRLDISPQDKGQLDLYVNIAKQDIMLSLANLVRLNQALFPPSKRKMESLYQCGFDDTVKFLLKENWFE
Sequence of UniProt P45877 (P45877 whole entry, looked up): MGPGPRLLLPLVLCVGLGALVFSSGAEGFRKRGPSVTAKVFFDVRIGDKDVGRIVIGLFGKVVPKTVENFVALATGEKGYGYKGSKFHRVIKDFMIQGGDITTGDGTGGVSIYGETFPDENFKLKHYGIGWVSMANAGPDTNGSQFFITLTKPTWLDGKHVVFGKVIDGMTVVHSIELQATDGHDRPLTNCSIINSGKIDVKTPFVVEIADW
Sequence of UniProt Q9Y4D7 (Q9Y4D7 whole entry, looked up): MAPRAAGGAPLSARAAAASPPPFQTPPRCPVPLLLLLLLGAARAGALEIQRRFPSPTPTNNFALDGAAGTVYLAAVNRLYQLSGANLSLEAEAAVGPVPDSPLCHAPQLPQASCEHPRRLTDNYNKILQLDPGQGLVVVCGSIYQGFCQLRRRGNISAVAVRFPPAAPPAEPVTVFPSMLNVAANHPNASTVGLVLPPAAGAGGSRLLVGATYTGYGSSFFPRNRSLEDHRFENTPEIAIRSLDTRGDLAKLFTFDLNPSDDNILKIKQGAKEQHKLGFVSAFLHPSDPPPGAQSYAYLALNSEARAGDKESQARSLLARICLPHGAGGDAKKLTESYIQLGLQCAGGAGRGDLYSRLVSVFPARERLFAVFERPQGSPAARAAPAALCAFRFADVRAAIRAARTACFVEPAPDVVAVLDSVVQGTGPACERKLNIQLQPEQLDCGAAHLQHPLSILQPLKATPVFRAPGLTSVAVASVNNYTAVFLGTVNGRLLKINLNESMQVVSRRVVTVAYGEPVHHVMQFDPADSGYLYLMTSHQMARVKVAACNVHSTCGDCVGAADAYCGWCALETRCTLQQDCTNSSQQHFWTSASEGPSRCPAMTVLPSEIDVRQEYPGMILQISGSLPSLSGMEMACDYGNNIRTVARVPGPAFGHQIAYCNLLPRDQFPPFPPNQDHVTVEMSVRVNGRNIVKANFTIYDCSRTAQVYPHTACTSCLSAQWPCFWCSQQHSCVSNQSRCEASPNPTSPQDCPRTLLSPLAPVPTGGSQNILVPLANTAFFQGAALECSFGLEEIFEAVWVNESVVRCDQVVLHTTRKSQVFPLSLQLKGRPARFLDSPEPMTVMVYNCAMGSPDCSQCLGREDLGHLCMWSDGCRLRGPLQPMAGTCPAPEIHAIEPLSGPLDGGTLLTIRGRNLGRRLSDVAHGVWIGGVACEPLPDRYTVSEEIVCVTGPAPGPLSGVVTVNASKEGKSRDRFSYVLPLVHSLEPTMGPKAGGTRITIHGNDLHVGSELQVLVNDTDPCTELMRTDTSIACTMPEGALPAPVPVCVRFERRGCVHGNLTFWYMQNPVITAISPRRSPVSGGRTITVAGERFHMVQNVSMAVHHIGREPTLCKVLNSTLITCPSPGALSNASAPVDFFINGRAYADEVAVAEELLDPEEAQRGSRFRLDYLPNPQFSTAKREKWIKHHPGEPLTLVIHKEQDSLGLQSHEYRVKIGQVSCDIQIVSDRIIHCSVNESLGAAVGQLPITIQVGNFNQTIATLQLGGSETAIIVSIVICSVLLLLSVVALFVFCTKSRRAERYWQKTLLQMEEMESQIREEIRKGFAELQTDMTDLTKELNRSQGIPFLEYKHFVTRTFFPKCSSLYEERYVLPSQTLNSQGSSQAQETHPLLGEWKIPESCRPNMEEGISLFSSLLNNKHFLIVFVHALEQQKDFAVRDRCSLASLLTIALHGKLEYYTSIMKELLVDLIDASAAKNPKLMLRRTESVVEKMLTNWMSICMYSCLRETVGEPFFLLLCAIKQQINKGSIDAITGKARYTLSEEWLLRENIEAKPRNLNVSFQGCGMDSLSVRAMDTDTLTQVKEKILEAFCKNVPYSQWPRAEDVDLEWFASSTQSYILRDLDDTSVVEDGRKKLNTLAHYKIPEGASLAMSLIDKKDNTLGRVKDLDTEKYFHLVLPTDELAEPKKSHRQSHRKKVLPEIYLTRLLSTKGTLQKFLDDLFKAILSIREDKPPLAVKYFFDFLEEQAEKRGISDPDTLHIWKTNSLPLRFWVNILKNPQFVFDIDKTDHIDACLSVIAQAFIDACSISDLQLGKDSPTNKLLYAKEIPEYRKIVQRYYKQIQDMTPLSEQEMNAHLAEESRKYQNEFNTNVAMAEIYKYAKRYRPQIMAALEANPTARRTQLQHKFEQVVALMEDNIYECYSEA
Sequence of UniProt Q4G0T1 (Q4G0T1 whole entry, looked up): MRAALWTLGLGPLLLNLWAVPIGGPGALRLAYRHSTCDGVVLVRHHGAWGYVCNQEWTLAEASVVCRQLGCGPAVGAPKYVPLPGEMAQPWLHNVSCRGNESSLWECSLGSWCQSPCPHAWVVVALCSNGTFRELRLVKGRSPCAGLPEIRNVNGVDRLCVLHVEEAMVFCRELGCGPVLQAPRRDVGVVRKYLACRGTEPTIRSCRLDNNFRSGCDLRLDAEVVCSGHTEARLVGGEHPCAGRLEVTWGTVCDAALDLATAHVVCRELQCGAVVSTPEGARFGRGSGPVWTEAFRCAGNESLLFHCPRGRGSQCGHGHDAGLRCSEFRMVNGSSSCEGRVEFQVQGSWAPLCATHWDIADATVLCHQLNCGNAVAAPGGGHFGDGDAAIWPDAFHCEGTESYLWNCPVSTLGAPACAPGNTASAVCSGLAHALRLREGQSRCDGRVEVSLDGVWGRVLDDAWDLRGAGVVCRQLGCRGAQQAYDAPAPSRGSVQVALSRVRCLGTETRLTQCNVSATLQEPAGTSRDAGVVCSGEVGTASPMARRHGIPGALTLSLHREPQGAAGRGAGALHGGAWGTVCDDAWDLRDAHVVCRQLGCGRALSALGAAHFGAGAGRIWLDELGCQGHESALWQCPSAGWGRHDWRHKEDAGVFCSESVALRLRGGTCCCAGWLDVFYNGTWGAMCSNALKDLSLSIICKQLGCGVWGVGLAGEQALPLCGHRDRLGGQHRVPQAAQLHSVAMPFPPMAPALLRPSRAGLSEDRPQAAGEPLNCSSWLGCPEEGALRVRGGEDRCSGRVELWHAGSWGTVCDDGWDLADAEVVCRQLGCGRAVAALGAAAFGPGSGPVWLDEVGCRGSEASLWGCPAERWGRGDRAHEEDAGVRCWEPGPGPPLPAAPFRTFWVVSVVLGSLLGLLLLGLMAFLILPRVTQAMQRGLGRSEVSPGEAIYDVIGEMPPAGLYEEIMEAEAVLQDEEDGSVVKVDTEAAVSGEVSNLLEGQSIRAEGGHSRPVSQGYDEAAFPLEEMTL
Sequence of UniProt Q16378 (Q16378 whole entry, looked up): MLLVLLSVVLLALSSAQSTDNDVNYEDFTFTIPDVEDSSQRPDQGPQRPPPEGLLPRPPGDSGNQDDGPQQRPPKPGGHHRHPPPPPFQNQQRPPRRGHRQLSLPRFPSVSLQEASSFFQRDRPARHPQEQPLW
Sequence of UniProt Q9Y570 (Q9Y570 whole entry, looked up): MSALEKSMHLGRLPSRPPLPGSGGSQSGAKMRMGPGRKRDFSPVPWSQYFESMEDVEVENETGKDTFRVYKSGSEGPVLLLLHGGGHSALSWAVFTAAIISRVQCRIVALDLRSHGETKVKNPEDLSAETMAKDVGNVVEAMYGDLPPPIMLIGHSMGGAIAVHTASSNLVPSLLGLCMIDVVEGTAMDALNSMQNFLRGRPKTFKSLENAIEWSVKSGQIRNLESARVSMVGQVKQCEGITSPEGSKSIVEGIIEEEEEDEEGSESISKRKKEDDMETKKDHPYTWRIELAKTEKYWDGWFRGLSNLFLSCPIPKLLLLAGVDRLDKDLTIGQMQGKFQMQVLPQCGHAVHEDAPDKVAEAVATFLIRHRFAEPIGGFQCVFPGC

Target	log2 fold change (vemurafenib)	log2 fold change [1]	log2 fold change (barasertib)	log2 fold change [2]	log2 fold change (volasertib)	log2 fold change [3]	log2 fold change [4]	log2 fold change [5]	log2 fold change (saracatinib)	log2 fold change (sotrastaurin)
PRRC2A (UniProt P48634)	-0.006	0.008	-0.013	0.107	0.012	0.013	0.05	0.008	0.049	-0.014
PDE2A (UniProt O00408)	0.374 (active)	-0.015	-0.015	-0.215	0.041	-0.173	-0.135	0.023	-0.042	0.039
PITRM1 isoform 2 (UniProt Q5JRX3)	-0.026	0.001	-0.01	-0.018	0.127	-0.008	0.07	-0.048	-0.021	0.007
PFDN2 (UniProt Q9UHV9)	-0.049	0	0.064	-0.022	0.029	0.082	0.471 (active)	-0.049	0.009	0.039
PICALM (UniProt H0YEH1)	0.05	-0.094	-0.018	-0.008	-0.011	-0.014	-0.54 (active)	0.248	0.056	0.126
PCBD2 (UniProt Q9H0N5)	0.004	-0.017	0.013	0.018	0.016	0.031	-0.237	0.11	-0.05	0.055
NA (UniProt Q4G0T1)	–	–	–	–	–	0.032	0.022	0.026	-0.033	0.129
POM121C (UniProt A8CG34)	–	-0.037	0.201	–	-0.101	0.045	0.146	0.158	–	–
PHC1 (UniProt P78364)	0.042	–	0.034	0.097	–	–	–	–	0.066	-0.354
PNPLA4 (UniProt P41247)	0.098	–	–	0.002	–	-0.111	0.165	0.414	0.009	-0.013
PDE4DIP (UniProt E9PS60)	-0.014	–	–	0.017	–	–	-0.942 (active)	0.153	0.067	0.137
PDIA4, A0A499FI48	–	–	–	–	–	–	1.69 (active)	-0.33	0.03	-0.048
PLK1 (UniProt P53350)	0.053	-0.009	0.003	–	-0.009	0.014	0.165	-0.279	0.021	-0.335 (active)
PYGO2 (UniProt Q9BRQ0)	–	–	0.036	-0.106	–	0	-0.044	0.042	0.07	-0.022
PLXND1 (UniProt Q9Y4D7)	–	–	0.045	–	–	-0.214	–	–	0.018	0.012
PTK2 isoform 2 (UniProt Q05397)	–	-0.101	0.05	-0.076	-0.387	–	–	–	-0.063	–
PIK3CD (UniProt O00329)	-0.094	0.005	-0.046	–	-0.015	0.072	-0.109	0.398	-0.04	0.023
PHKG1 isoform 2 (UniProt Q16816)	-0.197	-0.037	–	-0.062	0.033	0.054	-0.867 (active)	0.64	0.177	-0.269
PRRG1 (UniProt O14668)	–	–	–	–	–	0.052	–	–	–	–
PREP (UniProt H0Y5Y0)	–	0.019	–	–	0.079	–	0.678	-0.144	–	–
PRIMPOL (UniProt Q96LW4)	-0.02	–	-0.083	-0.095	–	0.011	–	–	0.014	0.089
PIM1 isoform 2 (UniProt P11309)	-0.061	–	0.139	0.002	–	0.073	-0.068	1.46 (active)	0	0.593 (active)
PHOSPHO2 (UniProt C9JD35)	–	–	–	-0.432	–	–	–	–	–	-0.027

Target	log2 fold change (vemurafenib)	log2 fold change [1]	log2 fold change (barasertib)	log2 fold change [2]	log2 fold change (volasertib)	log2 fold change [3]	log2 fold change [4]	log2 fold change [5]	log2 fold change (saracatinib)	log2 fold change (sotrastaurin)
POLR2M (UniProt Q6EEV4)	0.117	-0.043	0.176	0.032	-0.074	–	0.154	-0.077	0.016	-0.072
PEX2 (UniProt P28328)	0.079	-0.047	0.174	–	0.024	0.052	0.011	0.024	-0.086	0.036
PRG4 (UniProt Q92954)	–	-0.038	0.332	–	0.054	-0.03	-0.179	0.229	0.009	-0.02
POLR2F (UniProt U3KPV3)	–	–	–	0.13	–	–	–	–	-0.051	–
PHGDH, A0A286YFE1	–	0.158	0.364	–	0.083	–	–	–	-0.318	–
PMS1 (UniProt P54277)	0.037	–	0.193	0.019	–	-0.028	-0.01	-0.051	0.016	-0.002
PFN3 (UniProt P60673)	0.059	0	–	0.112	0.056	–	-0.706 (active)	0.109	–	0.042
PIP5K1A (UniProt Q99755)	–	0.029	0.108	–	0.07	-0.041	0.027	-0.514 (active)	0.107	-0.018
PFN1 (UniProt I3L3D5)	–	-0.142	0.241	-0.01	-0.107	-0.067	0.924 (active)	-0.135	–	–
PECR (UniProt Q9BY49)	–	–	–	0.023	–	–	–	–	–	–
PCLAF (UniProt Q15004)	-0.016	–	-0.068	0.057	–	-0.033	-0.067	0.121	-0.013	0.011
PTMA isoform 2 (UniProt P06454)	–	–	-0.09	–	–	–	–	–	–	–
PIK3CG (UniProt P48736)	0.028	–	0.046	0.004	–	0.006	-0.276 (active)	0.289 (active)	0.028	0.051
PPP2R5C isoform 2 (UniProt Q13362)	0.014	–	-0.267	–	–	-0.081	-0.023	-0.033	0.014	0.134
PCBP2 (UniProt F8W0G4)	0.121	–	0.035	-0.253	–	-0.066	–	–	0.005	–
PIAS2 (UniProt O75928)	-0.263	–	–	-0.026	–	0.003	–	–	0.044	-0.033
PPME1 (UniProt Q9Y570)	–	-0.042	0.026	0.104	-0.012	–	–	–	-0.043	–
PCBP2 (UniProt F8VRH0)	–	-0.035	–	–	-0.058	-0.138	-0.033	-0.047	–	-0.066
PRADC1 (UniProt Q9BSG0)	–	0.011	-0.509 (active)	–	0.074	-0.05	0.057	0.101	0.054	-0.015
PRR4 (UniProt Q16378)	0.367	0.038	–	-0.21	-0.046	-0.005	0.358	-1.21 (active)	–	–
PPP1R11 (UniProt O60927)	–	0.069	-0.04	0.153	0.046	-0.101	0.16	-0.067	-0.05	0.001
PPIC (UniProt P45877)	-0.009	–	0.203	–	–	0.078	-0.112	0.124	-0.004	-0.453 (active)
